Experimental data taken from PubChem BioAssay AID1347423 (Functional Genomics Laboratory (NCATS/FGL), 2020).
Out of some 52,000 sequences screened, about 210 (0.4%) were called active. The entries come from a sample that favours actives as a whole. Unmarked numbers belong to inactive results.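 The calls were made as follows: active = gene whose silencing raises cell survival under the drug, median off-target-corrected z-score across its silencing RNAs 2 or more; inactive = the rest.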

experiment: Resistance to Poly (ADP-Ribose) Polymerase inhibitor: Gene Identification via Genome-wide siRNA Screen; conditions: mouse BRCA2 R2336H ES cells, olaparib, CellTiter-Glo viability; hits give high values
Outline: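 Mouse BRCA2 R2336H ES cells were reverse-transfected with siRNA (20 nM final), treated at 48 h with 500 nM olaparib, and read by CellTiter-Glo after 72 h. Scores: MAD-based z per siRNA, median per gene, seed off-target correction.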

In order of falling z-score:
1. GGACAUAAAAAUACGCCAGTT against Hsf1  3.22
2. GGUGAUCAAUCCUCUAAUATT against Cri2  3.03
3. GCUCAACAGACUCUGUACUTT against Igsf4d  2.89
4. CGUACAAGACCAACAGAAGTT against D8Ertd82e  2.36
5. GGACUGGUUCUUCAGUACCTT against Cradd  2.24
6. GCCUCAGAAAAACAUCUAUTT against BC008103  2.16
7. GGAAAGAAUAUGAGAAUGCTT against Reck  2.07
8. CCGUGGGACCAGAGUUAAATT against Gm253  1.99
9. GGCGCAUGUUUCCAGCAAUTT against Tbx18  1.87
10. GGUUUCUCUCUACGCUAUGTT against Nrp2  1.81
11. GGGUAGCUGGCGAAUCAAATT against Ptpro  1.43
12. GGCUUAUGUCCCAAAGCUATT against Nexn  1.35
13. CCGAAAUAAGGCUAGCUCATT against Rfxdc1  1.33
14. GGAUAAACUUCCAUCUUUCTT against Car14  1.27
15. GCUAAUUUGACAAAGACGGTT against Bfsp2  1.26
16. GGUCAUCUAUCGUGUGCUGTT against Lamb2  1.09
17. GGACAUCCAUUCAAGGCCUTT against Rtn3  1.05
18. GAUUACAGACAGUGGAAAATT against Ndufb3  0.951
19. CCUCGUUCCUAUCAUUAACTT against Sdccag8  0.858
20. GGAUCUCUGUUUCUCAAAATT against Slc19a3  0.771
21. GCAUGAAAACACGUUUGGGTT against Hdac11  0.768
22. GGAAGAAUUGAACCACAGGTT against Papolg  0.756
23. GGUUUUUGAGCCAUAUCCATT against 4632404H22Rik  0.625
24. CCCUCAACUUUCAGAUCAGTT against Ard1  0.611
25. CCUACAUUCACCAAAAGGUTT against Usp9y  0.561
26. CCUUGUAUCCUUAAUCCUCTT against Ppt1  0.555
27. CCAUUUAACCGUAAGACGUTT against Krtap8-2  0.535
28. GCUUAUGAUGAACAAGCCCTT against Aplra1  0.51
29. CCCACUAAGAAACAAUCUATT against Gp1ba  0.484
30. GCGAGUCGCUCAUAGUGAATT against AW822216  0.476
31. GGAAAAGUCCUGUAAAAUUTT against Dmrta1  0.431
32. GGAAUUUGACAAACUCAGCTT against Rcn3  0.337
33. CCUCAAGAGAGCUACCGCATT against 1700018C11Rik  0.313
34. GUCUGUAUUCCUAGAUUCCTT against Olfr794  0.287
35. CCGUGCCAAUAGUUCUGCUTT against Dpp4  0.286
36. CCCUUGAAGAUCACUUAGCTT against Apln  0.228
37. GGUGGCACUCUUUCAGAUCTT against 6030446I19Rik  0.179
38. GGCUACGAAACCAGAAGAUTT against Shd  0.117
39. GCUAGUUGGAGCUAGAUUATT against E130320D18  0.013
40. GGUUUGAGCUCUUUAUUUUTT against Cyp2j13  0.00818
41. GGCGGUGAUCCAGGGUUUATT against Klc2  -0.0337
42. CCGAAAGAACACAAUCUAUTT against Ifi16  -0.1
43. GGAAGGAAGAAAAAAUAGUTT against Acat1  -0.146
44. GGACACAAAUGACAUCAACTT against Ptpns1  -0.156
45. CCUUCUGGCCCAGACGAUUTT against Pxmp2  -0.173
46. GCAAUGUCGCCAAACGUAATT against Zfpn1a1  -0.213
47. GGGAUGUAUUAGUGAAAGGTT against Dm15  -0.213
48. GGGAUGCUUUUGGCCCAAATT against 1110008J03Rik  -0.285
49. GGAAAAAUGGGAGUUUGAATT against 4932423M01Rik  -0.322
50. CCUAGAUUGAAAAUUGUCATT against 1700049G17Rik  -0.329
51. GGCCCAUUGAUCUGUGAUATT against Klk8  -0.338
52. GGCAUUCGAAGGGACAGAUTT against Arg2  -0.343
53. GGAAAUGUGACCACAAAGATT against Tas2r120  -0.347
54. GAUCUUAUAUGUUGGUGGUTT against V1rc2  -0.413
55. GGAUCCAAGCAUUAUAGUGTT against LOC229512  -0.425
56. GGAACAUAGUAGCAUGCCATT against Leprel2  -0.442
57. AACAGCAUCUUUGUGGUCCTT against Ins1  -0.451
58. GGUUAGGUUGAUGAAUAAGTT against Eif4ebp2  -0.495
59. CUGUAAGGCGGAUAAGACCTT against 2610017I09Rik  -0.52
60. GGAGAUCGUGCAAUUCAUUTT against Rasl2-9  -0.53
61. GCAUCGUUACAGGACUUUATT against Enpp1  -0.601
62. CGAUGAAAUCAUCACUAUCTT against Cyfip1  -0.619
63. CCAGCAUAUCUACUGUUCUTT against V1rf2  -0.647
64. CGAUCUUCCAAACCCUCUUTT against Dhh  -0.652
65. GGACCUGUUUGAAGAAAAGTT against Gnai2  -0.66
66. GGGUUCCUCCUUUCACAGATT against Ppia  -0.754
67. CCGGCAACAUGCGUGAAUUTT against Trpv4  -0.769
68. GCUAGGAAGAGAGUGAUCUTT against Alg1  -0.838
69. GCAGCACCUUUGUGGUUCCTT against Ins2  -0.904
70. GGACUGAGGAAGAAUUUAATT against Grp58  -0.954
71. GGGACUUCUUGUGAAUGGATT against Mobp  -0.971
72. CCCAUUAUUGGCACUACAATT against LOC434285  -0.98
73. GGAUUCUGCCUGAUCAAUGTT against 1110008F13Rik  -1.08
74. GGACGAACCUUUAUACCAGTT against Arhgef15  -1.21
75. GGUUGUGGAACUAGAAUAUTT against Wdr12  -1.25
76. GCUGAGAGAAAGGUUCACATT against Tube1  -1.3
77. GGACCAGAAAAUUCACUUUTT against Gdap2  -1.39
78. GCAAGUUAUCCAGCACUCATT against Ylpm1  -1.57
79. CCCUUGUGAUGUGGUGAAGTT against Slc25a22  -1.58
80. GGCUGCCUCGAAAUUACAATT against Lamb3  -1.79
81. CCUUAAUAAACUAUGCUGCTT against 2810439M11Rik  -1.83
82. CCCGCUCAAGAUCCUGUUUTT against 2310011J03Rik  -1.85
83. GGGCAGAGUGAUGUUGUCATT against Gsdmdc1  -1.93
84. GGAAUGUAUCCAGGACUUCTT against Brd4  -1.95
85. UUGUCCUGGUCUCCUAUGCTT against Olfr141  -1.98
86. GCCCAAACUCAAGCAAGUCTT against Trpm3  -2.79

In the case of “GGAUCUGAAGGAAUACUUUTT against 2400010G15Rik”, the z-score is reported as 2.14 (active).
For GCACUGGAAUCAAACCAUCTT against Ppp2r5b, the z-score was 2.45 (active).
In the case of GCAUGCGCGCUACACUCUATT against Adamts5, the z-score is reported as 0.75 (active).
For GGUAGUGUUAACUAUAUGGTT against Hmgb3, the z-score was 1.85 (active).
With GGCACAGGGACCAUUGUUGTT against Hsd17b1 the z-score was 2.34 (active).
In the case of CGGCCUAUCUCUUGGUUUATT against Usp18, the z-score is reported as 2.69 (active).
For “GGUCUCAAUCAGAGUUACATT against D430030K24Rik”, the z-score was 1.08 (active).
For GGGCUGGAAUAAACUUGUCTT against Usp15, the z-score was 1.51 (active).
With GGUCACUGUUUCCCUAGACTT against Prss33 the z-score was -0.494 (active).
In the case of GGACAAGGAUAGUAGUAAGTT against Adprt1, the z-score is reported as 3.83 (active).
For CCGUAAUUGAUUCUUUACUTT against Kif3a, the z-score was 2.25 (active).
For GGAAGCAGAAUUGUAAAGATT against Bid3, the z-score was 2.41 (active).
For GCCUGCUCUUGAAGGAUAATT against Ptpn9, the z-score was 1.13 (active).
With GGAAUUUUAGCGGAUGAUATT against Smarca3 the z-score was 1.54 (active).
For GGAAGUCAGACAGAUUUAATT against Prss33, the z-score was 3.17 (active).
With CGUCUCUGCUGAGAACAUGTT against Kcnk15 the z-score was 2.15 (active).
For “GGACAUGACCAAAAGGCUGTT against 3110006P09Rik”, the z-score was 2.27 (active).
For “GGCCUUCUCUGACUUUCUGTT against D430030K24Rik”, the z-score was 3.28 (active).
For GGAAGAAAACAUGGAAGAATT against Usp47, the z-score was 3.28 (active).
With GGAGCAAAUCCAGAGCAACTT against Actr8 the z-score was 2.88 (active).
